Measurements taken from article PMC11006913.

Assays:
Experiment in all cases: PBM; 200 nM protein, PBS
Settings in all cases: dsDNA, one strand shown
HESX1 [1] = target: HESX1 (Homo sapiens, UniProt Q9UBX0 95-180, R165K)
SHOX [2] = target: SHOX (Homo sapiens, UniProt O15266 103-189)
ALX4 = ALX4 (Homo sapiens, UniProt Q9H161 200-286, Q225E)
HESX1 [3] = target: HESX1 (Homo sapiens, UniProt Q9UBX0 95-180)
MSX2 = MSX2 (Homo sapiens, UniProt P35548 130-214, R199I)
ALX1 [4] = target: ALX1 (Homo sapiens, UniProt Q15699 118-204, L144V)
ALX3 [5] = target: ALX3 (Homo sapiens, UniProt O95076 139-225, N203Q)
SHOX [6] = target: SHOX (Homo sapiens, UniProt O15266 103-189, R173C)
ALX1 [7] = target: ALX1 (Homo sapiens, UniProt Q15699 118-204, L144R)
ALX3 [8] = target: ALX3 (Homo sapiens, UniProt O95076 139-225)
PROP1 [9] = target: PROP1 (Homo sapiens, UniProt O75360 56-141)
HESX1 [10] = target: HESX1 (Homo sapiens, UniProt Q9UBX0 95-180, R109Q)
PROP1 [11] = target: PROP1 (Homo sapiens, UniProt O75360 56-141, R99H)
ALX3 [12] = target: ALX3 (Homo sapiens, UniProt O95076 139-225, L168Q)
HESX1 [13] = target: HESX1 (Homo sapiens, UniProt Q9UBX0 95-180, P111T)
ALX3 [14] = target: ALX3 (Homo sapiens, UniProt O95076 139-225, L168V)
PROP1 [15] = target: PROP1 (Homo sapiens, UniProt O75360 56-141, F88S)
HESX1 [16] = target: HESX1 (Homo sapiens, UniProt Q9UBX0 95-180, F115L)
ALX1 [17] = target: ALX1 (Homo sapiens, UniProt Q15699 118-204)
ALX3 [18] = target: ALX3 (Homo sapiens, UniProt O95076 139-225, N203S)
Sequence of ALX3 (Homo sapiens, UniProt O95076 139-225, N203S) (O95076 139-225 N203S): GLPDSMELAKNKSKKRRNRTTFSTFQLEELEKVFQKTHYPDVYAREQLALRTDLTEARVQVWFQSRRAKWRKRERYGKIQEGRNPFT

Sequence of HESX1 (Homo sapiens, UniProt Q9UBX0 95-180, F115L) (Q9UBX0 95-180 F115L): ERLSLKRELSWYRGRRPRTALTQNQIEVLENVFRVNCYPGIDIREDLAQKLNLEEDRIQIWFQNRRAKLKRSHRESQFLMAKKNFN
Sequence of ALX4 (Q9H161 200-286 Q225E): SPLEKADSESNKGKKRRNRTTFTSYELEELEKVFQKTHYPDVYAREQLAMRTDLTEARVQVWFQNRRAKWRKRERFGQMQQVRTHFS
Sequence of SHOX (Homo sapiens, UniProt O15266 103-189) (O15266 103-189): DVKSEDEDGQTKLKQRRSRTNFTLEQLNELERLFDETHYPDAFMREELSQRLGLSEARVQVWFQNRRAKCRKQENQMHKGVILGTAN
Sequence of ALX1 (Homo sapiens, UniProt Q15699 118-204) (Q15699 118-204): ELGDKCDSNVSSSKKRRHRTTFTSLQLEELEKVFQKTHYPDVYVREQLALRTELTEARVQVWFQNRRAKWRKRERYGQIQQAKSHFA
Sequence of ALX3 (Homo sapiens, UniProt O95076 139-225) (O95076 139-225): as the sequence (O95076 139-225 N203S) above, with S65N counted along it
Sequence of MSX2 (P35548 130-214 R199I): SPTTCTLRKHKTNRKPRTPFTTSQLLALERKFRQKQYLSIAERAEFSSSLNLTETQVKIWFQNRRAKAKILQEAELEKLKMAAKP
Sequence of PROP1 (Homo sapiens, UniProt O75360 56-141, F88S) (O75360 56-141 F88S): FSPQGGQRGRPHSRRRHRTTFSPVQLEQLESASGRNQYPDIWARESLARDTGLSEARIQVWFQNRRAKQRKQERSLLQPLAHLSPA
Sequence of HESX1 (Homo sapiens, UniProt Q9UBX0 95-180, R165K) (Q9UBX0 95-180 R165K): as the sequence (Q9UBX0 95-180 F115L) above, with L21F, R71K counted along it
Sequence of HESX1 (Homo sapiens, UniProt Q9UBX0 95-180, P111T) (Q9UBX0 95-180 P111T): as the sequence (Q9UBX0 95-180 F115L) above, with P17T, L21F counted along it
Sequence of HESX1 (Homo sapiens, UniProt Q9UBX0 95-180, R109Q) (Q9UBX0 95-180 R109Q): as the sequence (Q9UBX0 95-180 F115L) above, with R15Q, L21F counted along it
Sequence of PROP1 (Homo sapiens, UniProt O75360 56-141, R99H) (O75360 56-141 R99H): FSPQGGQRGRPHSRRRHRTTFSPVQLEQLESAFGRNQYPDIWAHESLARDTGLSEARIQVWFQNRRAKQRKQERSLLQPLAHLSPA
Sequence of ALX3 (Homo sapiens, UniProt O95076 139-225, L168Q) (O95076 139-225 L168Q): as the sequence (O95076 139-225 N203S) above, with L30Q, S65N counted along it
Sequence of PROP1 (Homo sapiens, UniProt O75360 56-141) (O75360 56-141): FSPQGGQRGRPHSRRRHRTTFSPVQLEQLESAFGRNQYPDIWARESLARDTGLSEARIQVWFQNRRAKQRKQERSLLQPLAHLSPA
Sequence of ALX1 (Homo sapiens, UniProt Q15699 118-204, L144R) (Q15699 118-204 L144R): as the sequence (Q15699 118-204) above, with L27R counted along it
Sequence of ALX1 (Homo sapiens, UniProt Q15699 118-204, L144V) (Q15699 118-204 L144V): as the sequence (Q15699 118-204) above, with L27V counted along it
Sequence of ALX3 (Homo sapiens, UniProt O95076 139-225, N203Q) (O95076 139-225 N203Q): as the sequence (O95076 139-225 N203S) above, with S65Q counted along it
Sequence of ALX3 (Homo sapiens, UniProt O95076 139-225, L168V) (O95076 139-225 L168V): as the sequence (O95076 139-225 N203S) above, with L30V, S65N counted along it
Sequence of SHOX (Homo sapiens, UniProt O15266 103-189, R173C) (O15266 103-189 R173C): as the sequence (O15266 103-189) above, with R71C counted along it
Sequence of HESX1 (Homo sapiens, UniProt Q9UBX0 95-180) (Q9UBX0 95-180): as the sequence (Q9UBX0 95-180 F115L) above, with L21F counted along it

Sequence | binding signal (HESX1 [1]) | binding signal (SHOX [2]) | binding signal (ALX4) | binding signal (HESX1 [3]) | binding signal (MSX2) | binding signal (ALX1 [4]) | binding signal (ALX3 [5]) | binding signal (SHOX [6]) | binding signal (ALX1 [7]) | binding signal (ALX3 [8]) | binding signal (PROP1 [9]) | binding signal (HESX1 [10]) | binding signal (PROP1 [11]) | binding signal (ALX3 [12]) | binding signal (HESX1 [13]) | binding signal (ALX3 [14]) | binding signal (PROP1 [15]) | binding signal (HESX1 [16]) | binding signal (ALX1 [17]) | binding signal (ALX3 [18])
AATTAGTC | 11.5 upbm affinity estimate (log intensity, higher = more binding, comparable within an allelic series) | 11.7 upbm affinity estimate (log intensity, higher = more binding, comparable within an allelic series) | 12.8 upbm affinity estimate (log intensity, higher = more binding, comparable within an allelic series) | 11.8 upbm affinity estimate (log intensity, higher = more binding, comparable within an allelic series) | 12.3 upbm affinity estimate (log intensity, higher = more binding, comparable within an allelic series) | 11.5 upbm affinity estimate (log intensity, higher = more binding, comparable within an allelic series) | 8.3 upbm affinity estimate (log intensity, higher = more binding, comparable within an allelic series) | 9.37 upbm affinity estimate (log intensity, higher = more binding, comparable within an allelic series) | 11.1 upbm affinity estimate (log intensity, higher = more binding, comparable within an allelic series) | 12.2 upbm affinity estimate (log intensity, higher = more binding, comparable within an allelic series) | 11.1 upbm affinity estimate (log intensity, higher = more binding, comparable within an allelic series) | 8.88 upbm affinity estimate (log intensity, higher = more binding, comparable within an allelic series) | 11 upbm affinity estimate (log intensity, higher = more binding, comparable within an allelic series) | 10.3 upbm affinity estimate (log intensity, higher = more binding, comparable within an allelic series) | 10.4 upbm affinity estimate (log intensity, higher = more binding, comparable within an allelic series) | 9.88 upbm affinity estimate (log intensity, higher = more binding, comparable within an allelic series) | 7.67 upbm affinity estimate (log intensity, higher = more binding, comparable within an allelic series) | 7.67 upbm affinity estimate (log intensity, higher = more binding, comparable within an allelic series) | 12.1 upbm affinity estimate (log intensity, higher = more binding, comparable within an allelic series) | 8.39 upbm affinity estimate (log intensity, higher = more binding, comparable within an allelic series)
AATTAATC | 11.9 upbm affinity estimate (log intensity, higher = more binding, comparable within an allelic series) | 11.9 upbm affinity estimate (log intensity, higher = more binding, comparable within an allelic series) | 13.2 upbm affinity estimate (log intensity, higher = more binding, comparable within an allelic series) | 12 upbm affinity estimate (log intensity, higher = more binding, comparable within an allelic series) | 12.3 upbm affinity estimate (log intensity, higher = more binding, comparable within an allelic series) | 11.9 upbm affinity estimate (log intensity, higher = more binding, comparable within an allelic series) | 8.39 upbm affinity estimate (log intensity, higher = more binding, comparable within an allelic series) | 9.4 upbm affinity estimate (log intensity, higher = more binding, comparable within an allelic series) | 11.6 upbm affinity estimate (log intensity, higher = more binding, comparable within an allelic series) | 12.5 upbm affinity estimate (log intensity, higher = more binding, comparable within an allelic series) | 11.2 upbm affinity estimate (log intensity, higher = more binding, comparable within an allelic series) | 9.36 upbm affinity estimate (log intensity, higher = more binding, comparable within an allelic series) | 11.1 upbm affinity estimate (log intensity, higher = more binding, comparable within an allelic series) | 10.6 upbm affinity estimate (log intensity, higher = more binding, comparable within an allelic series) | 10.7 upbm affinity estimate (log intensity, higher = more binding, comparable within an allelic series) | 10.2 upbm affinity estimate (log intensity, higher = more binding, comparable within an allelic series) | 7.81 upbm affinity estimate (log intensity, higher = more binding, comparable within an allelic series) | 7.79 upbm affinity estimate (log intensity, higher = more binding, comparable within an allelic series) | 12.3 upbm affinity estimate (log intensity, higher = more binding, comparable within an allelic series) | 8.52 upbm affinity estimate (log intensity, higher = more binding, comparable within an allelic series)
CCCTACGG | 6.51 upbm affinity estimate (log intensity, higher = more binding, comparable within an allelic series) | – | – | 6.45 upbm affinity estimate (log intensity, higher = more binding, comparable within an allelic series) | – | – | – | – | – | – | – | 6.54 upbm affinity estimate (log intensity, higher = more binding, comparable within an allelic series) | – | – | 6.48 upbm affinity estimate (log intensity, higher = more binding, comparable within an allelic series) | – | – | 6.43 upbm affinity estimate (log intensity, higher = more binding, comparable within an allelic series) | – | –
GTAATTGA | 12.5 upbm affinity estimate (log intensity, higher = more binding, comparable within an allelic series) | 11.9 upbm affinity estimate (log intensity, higher = more binding, comparable within an allelic series) | 12.8 upbm affinity estimate (log intensity, higher = more binding, comparable within an allelic series) | 12.6 upbm affinity estimate (log intensity, higher = more binding, comparable within an allelic series) | 12.5 upbm affinity estimate (log intensity, higher = more binding, comparable within an allelic series) | 11.7 upbm affinity estimate (log intensity, higher = more binding, comparable within an allelic series) | 8.3 upbm affinity estimate (log intensity, higher = more binding, comparable within an allelic series) | 9.41 upbm affinity estimate (log intensity, higher = more binding, comparable within an allelic series) | 11.2 upbm affinity estimate (log intensity, higher = more binding, comparable within an allelic series) | 12.4 upbm affinity estimate (log intensity, higher = more binding, comparable within an allelic series) | 11.3 upbm affinity estimate (log intensity, higher = more binding, comparable within an allelic series) | 8.99 upbm affinity estimate (log intensity, higher = more binding, comparable within an allelic series) | 11.5 upbm affinity estimate (log intensity, higher = more binding, comparable within an allelic series) | 10.4 upbm affinity estimate (log intensity, higher = more binding, comparable within an allelic series) | 11 upbm affinity estimate (log intensity, higher = more binding, comparable within an allelic series) | 9.76 upbm affinity estimate (log intensity, higher = more binding, comparable within an allelic series) | 7.49 upbm affinity estimate (log intensity, higher = more binding, comparable within an allelic series) | 7.6 upbm affinity estimate (log intensity, higher = more binding, comparable within an allelic series) | 12.3 upbm affinity estimate (log intensity, higher = more binding, comparable within an allelic series) | 8.44 upbm affinity estimate (log intensity, higher = more binding, comparable within an allelic series)
CCCCGGCG | 6.58 upbm affinity estimate (log intensity, higher = more binding, comparable within an allelic series) | 6.85 upbm affinity estimate (log intensity, higher = more binding, comparable within an allelic series) | – | 6.57 upbm affinity estimate (log intensity, higher = more binding, comparable within an allelic series) | – | – | 7.82 upbm affinity estimate (log intensity, higher = more binding, comparable within an allelic series) | 7.05 upbm affinity estimate (log intensity, higher = more binding, comparable within an allelic series) | – | 7.76 upbm affinity estimate (log intensity, higher = more binding, comparable within an allelic series) | – | 6.61 upbm affinity estimate (log intensity, higher = more binding, comparable within an allelic series) | – | 7.73 upbm affinity estimate (log intensity, higher = more binding, comparable within an allelic series) | 6.61 upbm affinity estimate (log intensity, higher = more binding, comparable within an allelic series) | 7.68 upbm affinity estimate (log intensity, higher = more binding, comparable within an allelic series) | – | 6.51 upbm affinity estimate (log intensity, higher = more binding, comparable within an allelic series) | – | 7.81 upbm affinity estimate (log intensity, higher = more binding, comparable within an allelic series)
